Records with an inconclusive call do not appear. Calls of active or inactive are those of the source. Calls come from the whole dose curve; as a rule, active = well fitted inhibition curve with a large enough effect; inconclusive = small, poorly fitted or top-dose-only effect; inactive = flat fitted curve, though single readings scatter.
Each compound was assayed on Trypanosoma cruzi 6-phosphofructokinase (assay: Confirmatory Assay to Find Inhibitors of T. brucei phosphofructokinase: Counter Screen against T cruzi PFK). Settings: ADP-Glo luminescence, 45 min; series mostly up to 57.5 µM.
Description: Various species of the protozoan family Trypanosomatidae are responsible for a range of serious human diseases in tropical and subtropical areas of the world. […] Many of the disorders caused by trypanosomatids are fatal if left untreated, but most currently used drugs are inefficient and toxic. […] Oxidative metabolism involving the mitochondrial tricarboxylic acid cycle and oxidative phosphorylation are repressed in these parasites, and recent RNA interference (RNAi) experiments have shown that even partial depletion of certain individual glycolytic enzymes can lead to the death of cultured parasites. One such glycolytic enzyme, phosphofructokinase (PFK), catalyzes the formation of fructose-1,6-bisphosphate (F1,6BP) and ADP from fructose-6-phosphate (F6P) and ATP, and in many metabolic circumstances makes an important contribution to the control of flux through the glycolytic pathway. As a specific glycolytic target, PFK is particularly attractive as it catalyzes the first irreversible step in glycolysis, and structural and kinetic studies have shown very substantial and essential differences from corresponding host enzymes, allowing for the discovery of parasite-selective inhibitors. Confirmed qHTS active compounds were tested against T cruzi PFK. A luminescent biochemical assay was performed that used luciferase-based nucleotide detection (ADP-Glo, Promega) to examine the effect of identified actives against another trypanosomal isoform of PFK, namely Trypansoma cruzi, for target specificity. The assay is identical in concept to the T. brucei PFK qHTS assay, but instead uses the T. cruzi isoform of PFK (expressed and purified by U. of Edinburgh). NIH Molecular Libraries Probe Production Network [MLPCN] NIH Chemical Genomics Center [NCGC] Grant: 1 R03 MH092153-01 PI Name: Malcolm Walkinshaw, University of Edinburgh
Substrate buffer was dispensed into white, solid 1536-well plates at 3 uL/well in 0.1M triethanolamine (TEA) buffer, pH 8.0, containing final concentrations of 5 mM MgCl2, 0.01% Tween20, 0.6mM fructose-6-phosphate (F6P) and 0.1mM ATP. Then, 23nl of compounds or DMSO were delivered to each well using a pin tool. One uL of T. cruzi PFK (0.1M TEA, 0.01% Tween20, 0.1% bovine serum albumin (BSA) and […] PFK, final concentrations) was then dispensed, and plates were incubated at room temperature for 45 min. The luminescent detection reagent, ADP-Glo (Promega), was then added in two steps: the first reagent, ADP-Glo (which converts remaining uncatalyzed ATP), was added at 2.5uL/well and incubated for ten minutes at room temperature, and the second component, Kinase Detection reagent (which converts ADP to ATP as a substrate for luciferase-based luminescence), was added immediately after at 5uL/well, followed by one final ten minute room temperature incubation. The plates were measured on a ViewLux plate reader for luminescent signal using a clear filter with a one second exposure. The %Activity was determined from the corrected luminescence values. 1x (1.25nM) and 0x PFK enzyme controls (untreated) were included to normalize %Activity of identified inhibitors; 0x enzyme values corresponded to 100%Activity (full inhibition), while 1x PFK enzyme values were used to normalize 0% Activity (no inhibition).

SMILES | Potency
Cc1cc(NS(=O)(=O)c2ccc(NC(=O)Cc3ccc(Cl)c(C(F)(F)F)c3)cc2)no1 | 919 nM (active)
Cc1cc(NS(=O)(=O)c2ccc(NC(=O)Cc3ccc(Cl)cc3Cl)cc2)no1 | 14600 nM (active)
Cc1cc(N[S+](=O)([O-])c2ccc3cc(NC(=O)Cc4ccc(Cl)c(Cl)c4)ccc3c2)no1 | 4610 nM (active)
Cc1cc(NS(=O)(=O)c2ccc(NS(=O)(=O)Cc3ccc(Cl)c(Cl)c3)cc2)no1 | inactive
O=C(Cc1ccc(Cl)c(Cl)c1)Nc1ccc(S(=O)(=O)Nc2ccn[nH]2)cc1 | 730 nM (active)
Cc1cc(NS(=O)(=O)c2ccc(NC(=O)Cc3ccc(C)c(F)c3)cc2)no1 | 4610 nM (active)
Cc1cc(NS(=O)(=O)c2ccc(NC(=O)CCc3ccc(Cl)c(Cl)c3)cc2)no1 | 6510 nM (active)
Cc1cc(NS(=O)(=O)c2ccc(NC(=O)Cc3ccc(Cl)c(Cl)c3)cc2)on1 | 231 nM (active)
O=C(Cc1ccc(Cl)c(Cl)c1)Nc1ccc(S(=O)(=O)Nc2cccc(C(=O)O)c2)cc1 | 580 nM (active)
Cc1cc(NS(=O)(=O)c2ccc(NCCc3ccc(Cl)c(Cl)c3)cc2)no1 | 16300 nM (active)
O=C(Cc1ccc(Cl)c(Cl)c1)Nc1ccc(S(=O)(=O)O)cc1 | 461 nM (active)
Cc1cc(N(C)S(=O)(=O)c2ccc(NC(=O)Cc3ccc(Cl)c(Cl)c3)cc2)no1 | 2060 nM (active)
O=C(Cc1ccc(Cl)c(Cl)c1)Nc1ccc(S(=O)(=O)Nc2ccc(C(=O)O)cc2)cc1 | 291 nM (active)
Cc1cc(NS(=O)(=O)c2ccc(C(=O)NCc3ccc(Cl)c(Cl)c3)cc2)no1 | 2910 nM (active)
Cc1cc(N[S+](=O)([O-])c2ccc(NC(=O)Cc3ccc(Cl)nc3)cc2)no1 | 20600 nM (active)
O=C(Cc1ccc(Cl)c(Cl)c1)Nc1ccc(S(=O)(=O)Nc2ccccc2)cc1 | 16300 nM (active)
Cc1cc(NS(=O)(=O)c2ccc(NC(=O)Cc3ccc(Cl)c(F)c3)cc2)no1 | 651 nM (active)
Cc1cc(NC(=O)c2ccc(NC(=O)Cc3ccc(Cl)c(Cl)c3)cc2)no1 | inactive

SMILES | Potency
Cc1cc(NS(=O)(=O)c2ccc(NC(=O)Cc3ccc(C)c(C)c3)cc2)no1 | 6510 nM (active)
Cc1cc(NS(=O)(=O)c2ccc(N(C)C(=O)Cc3ccc(Cl)c(Cl)c3)cc2)no1 | 1300 nM (active)
Cc1cc(NS(=O)(=O)c2ccc(NC(=O)Cc3ccc4ccccc4c3)cc2)no1 | 1830 nM (active)
Cc1cc(NS(=O)(=O)Cc2ccc(NC(=O)Cc3ccc(Cl)c(Cl)c3)cc2)no1 | 3260 nM (active)
Cc1cc(NS(=O)(=O)c2ccc(NC(=O)Cc3ccc(Cl)cc3)cc2)no1 | 1460 nM (active)
Cc1cc(NS(=O)(=O)c2ccc(NC(=O)Cc3ccc(Cl)c(Cl)c3)cc2)no1 | 231 nM (active)
Cc1cc(NC(=O)c2csc(NC(=O)Cc3ccc(Cl)c(Cl)c3)n2)no1 | inactive
Cc1cc(NS(=O)(=O)c2ccc(NC(=O)Cc3cccc(Cl)c3)cc2)no1 | 2590 nM (active)
Cc1cc(NS(=O)(=O)c2ccc(NC(=O)Cc3ccc(Cl)c(Cl)c3)cc2)n(C)n1 | 1160 nM (active)
O=C(Cc1ccc(Cl)c(Cl)c1)Nc1ccc(S(=O)(=O)Nc2cccc(O)c2)cc1 | 1630 nM (active)
O=C(Cc1ccc(Cl)c(Cl)c1)Nc1ccc(S(=O)(=O)Nc2cncnc2)cc1 | 730 nM (active)
O=C(Cc1ccc(Cl)c(Cl)c1)Nc1ccc(S(=O)(=O)Nc2ccon2)cc1 | 130 nM (active)
COc1ccc(CC(=O)Nc2ccc(S(=O)(=O)Nc3cc(C)on3)cc2)cc1OC | inactive
Cc1cc(NS(=O)(=O)c2cccc(NC(=O)Cc3ccc(Cl)c(Cl)c3)c2)no1 | 16300 nM (active)
Cc1cc(NS(=O)(=O)CCNC(=O)Cc2ccc(Cl)c(Cl)c2)no1 | 16300 nM (active)
CN(C)c1cccc(NS(=O)(=O)c2ccc(NC(=O)Cc3ccc(Cl)c(Cl)c3)cc2)c1 | 11600 nM (active)
CCOC(=O)c1cccc(NS(=O)(=O)c2ccc(NC(=O)Cc3ccc(Cl)c(Cl)c3)cc2)c1 | inactive

Source: PubChem BioAssay AID588324 (National Center for Advancing Translational Sciences (NCATS), 2011)
